± gives the standard deviation of the averaged measurements. Over roughly 33,000 sequences, “E-score (rank enrichment, -0.5 to 0.5)” has its median near -0.0075; the highest 2% begin near 0.23. Only a selection was taken, and the highest values are over-represented in it overall.
System: WT Max(13-93) synthetic (M65Nle)
Assay: PBM 8-mer E-score (E-score (rank enrichment, -0.5 to 0.5)); higher = stronger preferential binding
Procedure: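 Protein binding microarray (universal PBM chip covering all 10-mers in fixed probe flanks) with chemically synthesized human Max(13-93) bHLH-LZ analogs (not full-length Max) bearing noncanonical residues (hArg, Tha, Aib, Nle at 65) and aromatic Cys staples. Read-out per 8-mer (and its reverse complement): E-score (rank-based enrichment, -0.5 to 0.5) and Z-score of median probe intensity.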

Sequence	PBM 8-mer E-score
AATATGCG	0.0644 ± 0.011
TAAAATGA	0.153 ± 0.019
CACATGTG	0.435 ± 0.007
AATTCCCA	0.282 ± 0.0091
ACATTGTC	0.19 ± 0.033
ATATTAGC	0.124 ± 0.022
GCTCGCCA	-0.0485 ± 0.054
CATGTGCA	0.321 ± 0.025
GAAAAGGC	0.253 ± 0.15
AAATGTAG	0.144 ± 0.015
ATATAGTG	0.2556 ± 0.0011
TGCTACCA	0.081 ± 0.0046
ACCATGCA	0.221 ± 0.0057
CCAACCGC	-0.126 ± 0.13
GTTTGAAA	0.277 ± 0.019
CCCGTGCG	0.00827 ± 0.054
ACATAAAT	0.249 ± 0.026
AACATGTT	0.137 ± 0.042
TGCCGCAA	0.106 ± 0.083
AAAACATT	0.147 ± 0.033
AACAGGTC	-0.0763 ± 0.049
AAAACAAC	-0.0511 ± 0.034

Sequence	PBM 8-mer E-score
GTGTGCCA	-0.0682 ± 0.094
CCACGTCC	-0.0561 ± 0.11
ACATGTTG	0.239 ± 0.012
AATGTGGC	0.0312 ± 0.0053
ATCCATCG	-0.21 ± 0.014
CTATCATA	0.1619 ± 0.00089
TATATTCA	0.151 ± 0.15
AAAGGATG	0.0585 ± 0.087
GGCGGGGA	0.303 ± 0.031
CCAACCGG	-0.267 ± 0.0078
ATATTACC	0.267 ± 0.029
ATGCAGTG	0.0344 ± 0.068
ACGTGACG	0.321 ± 0.039
ACTACAGT	0.0566 ± 0.059
AACGATCC	-0.124 ± 0.023
ATGACAGG	0.0387 ± 0.051
AATACGGT	-0.059 ± 0.026
AAGTACAC	0.235 ± 0.075
ACCAGACA	-0.0218 ± 0.036
CGATTATC	-0.178 ± 0.066
AGGGGTCC	-0.221 ± 0.0076
CACGAGGG	0.1535 ± 0.0012

Sequence	PBM 8-mer E-score
AATGAATC	-0.141 ± 0.014
ACAGTATC	0.235 ± 0.0095
GAACACTC	-0.0859 ± 0.0037
CCCAGTTA	-0.0517 ± 0.012
TGTACACA	0.159 ± 0.071
GTGCCACA	-0.00257 ± 8.5e-05
AAGTGATG	0.0833 ± 0.02
ATGGAGCC	-0.159 ± 0.086
ACAATGCC	0.0109 ± 0.11
CGTTCGAC	-0.123 ± 0.034
CCCTGAAG	-0.071 ± 0.03
TGTACGAA	0.0875 ± 0.095
ATATATAG	0.182 ± 0.041
TATATAAA	0.196 ± 0.099
ATAATACG	0.179 ± 0.092
TCAAATCA	0.0295 ± 0.016
AGGGTTCG	0.0226 ± 0.091
AATCATGA	0.134 ± 0.038
ATGTATTA	0.225 ± 0.086
AGAAAGTA	0.204 ± 0.0097
CTCATTAA	0.204 ± 0.07
ACCAATAT	0.175 ± 0.057

Sequence	PBM 8-mer E-score
ACATTGTG	0.26 ± 0.054
CTGTAACA	0.044 ± 0.048
GCATAGTA	0.0884 ± 0.0015
AATATTAC	0.228 ± 0.029
GATATACA	0.08271 ± 0.00014
GACATGGA	-0.0676 ± 0.069
AGATTATG	-0.178 ± 0.043
GTCGGAAA	-0.0618 ± 0.062
CAAACATG	0.17 ± 0.13
CAACTCGG	-0.13 ± 0.11
AATGCGTA	0.0374 ± 0.047
ACACATGC	0.23 ± 0.089
ATGATTTA	0.178 ± 0.027
AAGCACAA	0.0693 ± 0.08
GTCGGAGA	-0.0989 ± 0.0099
AAGGAGGA	-0.0623 ± 0.0073
GTCCCGCA	-0.141 ± 0.005
AACGTGTC	0.189 ± 0.014
GTATAATA	0.194 ± 0.011
AGTAGCGA	-0.0978 ± 0.08

Source: the supplement of paper PMC12636033
